The target of this test is Solute carrier family 2, facilitated glucose transporter member 1 (Homo sapiens) (UniProt P11166). As to the kind of experiment: ST_JUDE_LEISH: Cytotoxicity at 2uM final concentration against transgenic Leishmania Mexicana promastigotes LmGLUT1 that are glucose transport deficient and complemented with the human glucose transporter GLUT1. Activity is measured by DNA content using SYBR green in vitro. Format: functional.
Chain of Solute carrier family 2, facilitated glucose transporter member 1 (Homo sapiens) (P11166 whole entry): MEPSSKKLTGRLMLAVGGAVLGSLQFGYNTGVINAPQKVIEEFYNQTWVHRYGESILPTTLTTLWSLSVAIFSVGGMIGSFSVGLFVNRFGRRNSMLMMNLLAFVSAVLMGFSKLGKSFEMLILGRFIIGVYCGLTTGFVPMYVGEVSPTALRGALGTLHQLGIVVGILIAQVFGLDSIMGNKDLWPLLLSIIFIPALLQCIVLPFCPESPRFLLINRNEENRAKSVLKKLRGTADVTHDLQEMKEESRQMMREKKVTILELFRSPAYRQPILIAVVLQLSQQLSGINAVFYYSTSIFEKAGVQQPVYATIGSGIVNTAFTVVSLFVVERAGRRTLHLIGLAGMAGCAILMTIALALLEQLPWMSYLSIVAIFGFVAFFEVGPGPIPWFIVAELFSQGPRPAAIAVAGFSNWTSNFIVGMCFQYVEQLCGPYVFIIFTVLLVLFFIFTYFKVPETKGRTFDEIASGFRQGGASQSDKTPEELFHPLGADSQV
The term inhibition denotes the drop in the measured response relative to a control, in per cent. As to `Cc1cccc2nc(-c3cccc(-c4ccc(NC(=O)c5ccc(=O)[nH]n5)cc4)c3)[nH]c12`, the inhibition came to 3.76%.
Then `CN1CCCC(CN2CCN(Cc3ccc(-c4cccc(-c5nc6ccccc6[nH]5)c4)cc3)CC2)C1` (centres undefined), with 3.67%.
For the compound `CCOC(=O)c1ccc(NC(=O)N(Cc2ccc(-c3ccc(CN4CCNCC4)cc3)cc2)Cc2cccnc2)cc1`, the inhibition was found to be 2.01%.
Consider `COc1ccc(S(=O)(=O)N(c2cc(Br)cc3c2OCC3)S(=O)(=O)c2ccc(OC)c(N3CCN(C)CC3)c2)cc1N1CCN(C)CC1`, for which the inhibition turned out to be 0.39%.
Then `COc1cc2c(cc1O)[C@@H]1[C@H](O)[C@@H](O)C=C3CCN(C2)[C@H]31`, with 4.04%; and `COc1ccc(CCN(C)CCOc2ccc(NC(=O)c3cccc4c(=O)c5cc(SC)ccc5[nH]c34)cc2)cc1OC`, with 9.29%.
In the case of `CC(=O)c1ccc(NC(=O)C2c3ccccc3C(=O)N(CC(C)C)C2c2cccs2)cc1` (centres undefined), the inhibition is -0.43%.
As for `CCOC(=O)c1ccc(NC(=O)Nc2cccc(-c3ccc(-c4nc5cccc(C)c5[nH]4)s3)c2)cc1`, the inhibition is -0.56%.
With `CCc1ccc(C2CCN(CCCCNC(=O)c3ccc(NC(=O)c4ccc(Cl)cc4)cc3)CC2)cc1`, the inhibition is -0.05%.
The figure for `CNC(=O)c1cncc(/C=C/c2ccccc2S(N)(=O)=O)c1` is -0.22%.
In the case of `O=C(NC1CCCCC1)N(Cc1cccc(-c2cccc(CNC3CCCC3)c2)c1)C1CCN(Cc2ccccc2)CC1`, the inhibition turned out to be 8.95%.
In the case of `Cc1cccc(CCNC(=O)c2cc(Br)cc(N3CCN(c4ccncc4)CC3)c2)c1`, the inhibition is 0.72%.
The figure for `CN(CC(=O)Nc1ccc(F)cc1)C(=O)c1ccc(-c2ccc(F)cc2)o1` is 5.1%; for `COc1ccc(CN2CCCN(Cc3cccc(NC(=O)c4ccc5ccccc5c4)c3)CC2)cc1` it is 1.59%.
Then `CCCCCCN1CCC(CNCc2cccc([N+](=O)[O-])c2)CC1`, with 5.28%.
Then `COc1ccc2nc(-c3cc(-c4ccc(NC(=O)C(C)C)cc4)cnc3N)[nH]c2c1`, with 20.8%; and `CCCCN(CCCC)Cc1cc(Nc2ccnc3cc(Cl)ccc23)ccc1O`, with 4.85%.
For `CC(C)c1ccc(NC(=O)c2cccc(CN3CCCN(Cc4cccc(O)c4)CC3)c2)cc1`, the inhibition turned out to be 15.4%.
For the compound `Cc1ccc(C(=O)NC2CCN(CCNC(=O)Nc3cc(C)nc4ccccc34)CC2)cc1`, the inhibition is -1.56%.
The figure for `CC(CN1CCN(C)CC1)C(=O)Nc1ccc(-c2csc(-c3nc4ccccc4[nH]3)c2)cc1` (centres undefined) is 4.03%; for `Cn1cncc1-c1ccc2c(-c3ccsc3)cnc(N)c2c1` it is 5.58%.
The figure for `Cc1cccc2nc(-c3ccc(-c4ccc(CNCc5ccccc5)cc4)cc3)[nH]c12` is 3.54%; for `O=C(Nc1ccc(-c2nc3ccccc3[nH]2)cc1)c1cccc(S(=O)(=O)N2CCCC2)c1` it is 6.3%; for `Cc1cccc(C(=O)Nc2ccnc(N(C)CCCN(C)Cc3cccc(O)c3)c2)c1` it is -1.6%.

The record behind these values is ChEMBL document CHEMBL3433997, “St. Jude Leishmania screening dataset” (2016).
